Results taken from PubChem BioAssay.
The source made the active and inactive calls.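 The calls were made as follows, unless noted: active = compounds lowering colon cancer cell viability after pretreatment blocking the GSK3B kinase; inactive = the rest.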

Columns and labels:
[1] = Wnt pathway potentiators raising nuclear beta-catenin – imaging, WNT3A-conditioned medium, mouse C2C12, NPC library, primary screen (AID 1117326; in the data active = nuclear beta-catenin stimulation mostly above about 4.2%, no sharp cut-off; inactive = mostly below about 10%; also: reference of the scale not given here); conditions: stronger effect = higher value
[2] = stimulators of insulin release from INS-1E, primary screen, cell-based, 5 mM glucose, NPC library (AID 1117329;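 active = compound raises insulin release from rat beta cells at 5 mM glucose, no numeric limit stated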; also: reference of the scale not given here); conditions: rat INS-1E insulin secretion, at 10 µM, stronger effect = higher value
[3] = growth inhibition of GSK3B-pretreated HCT116 cells – cell-based, CellTiter-Glo, 0.2 to 20 µM (AID 1117336); conditions: HCT116 viability after GSK3B inhibitor, at 20 µM, stronger effect = higher value
[4] = inhibition of endothelial tube formation, primary screen, imaging, VEGF stimulated, CD31 staining, tube area, NPC library (AID 1117340;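 active = compound that reduces growth-factor-driven endothelial tube area in a mixed cell culture, no cutoff stated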); conditions: VEGF-stimulated ADSC/ECFC co-culture, at 10 µM, stronger effect = higher value
[5] = GLP1 release stimulators, primary, NCI-H716, NPC library (AID 1117341;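 active = compound raises GLP1 secretion from the human gut endocrine cells, with no numeric limit stated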; also: reference of the scale not given here); conditions: NCI-H716 cells, at 10 µM, stronger effect = higher value
[6] = HCT116 colon cancer cell growth inhibition, primary screen, CellTiter-Glo luminescence, NPC library (AID 1117342;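 active = compounds that lower survival of HCT116 colon cancer cells in the luminescence readout, no numeric limit stated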); conditions: at 20 µM (top of the series)
[7] = reduced SW480 viability measured with CellTiter-Glo, NPC library, primary (AID 1117343;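 active = compounds that lower viability of the colon cancer cells in the luminescence readout, with no numeric limit stated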); conditions: CellTiter-Glo luminescence; at 20 µM (top of the series)
[8] = NPC library primary testing for decreased DLD-1 cell viability via CellTiter-Glo (AID 1117346;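 active = compounds that lower survival of DLD-1 colon cancer cells in the luminescence readout, no cutoff given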); conditions: DLD-1 viability, CellTiter-Glo luminescence; at 20 µM (top of the series)

CNC(=O)c1c(I)c(NC(=O)CCCCC(=O)Nc2c(I)c(C(=O)O)c(I)c(C(=O)NC)c2I)c(I)c(C(=O)O)c1I
2.2%: nuclear beta-catenin stimulation ([1]; stimulation, at 2 µM)
inactive: nuclear beta-catenin stimulation ([1]; at 10 µM) -0.7% | insulin secretion stimulation [2] -0.3% | viability decrease [3] -17.5% | tube area decrease [4] -0.8% | GLP1 secretion stimulation [5] -0.4% | inhibition of viability [6] 9.4% | viability decrease (inhibition) [7] -3.6% | viability decrease (inhibition) [8] -2.4%

CC(C)OP(=O)(CP(=O)(OC(C)C)OC(C)C)OC(C)C
inactive: nuclear beta-catenin stimulation ([1]; at 10 µM) -0.3% | insulin secretion stimulation [2] 0.8% | viability decrease [3] -8.5% | tube area decrease [4] 11.4% | GLP1 secretion stimulation [5] -0.8% | inhibition of viability [6] 1.5% | viability decrease (inhibition) [7] -11.1% | viability decrease (inhibition) [8] 10.4%
1.5%: nuclear beta-catenin stimulation ([1]; stimulation, at 2 µM)

OC[C@H]1O[C@@H]2O[C@H]3[C@H](O)[C@@H](O)[C@@H](O[C@H]4[C@H](O)[C@@H](O)[C@@H](O[C@H]5[C@H](O)[C@@H](O)[C@@H](O[C@H]6[C@H](O)[C@@H](O)[C@@H](O[C@H]7[C@H](O)[C@@H](O)[C@@H](O[C@H]8[C@H](O)[C@@H](O)[C@@H](O[C@H]1[C@H](O)[C@H]2O)O[C@@H]8CO)O[C@@H]7CO)O[C@@H]6CO)O[C@@H]5CO)O[C@@H]4CO)O[C@@H]3CO
inactive: nuclear beta-catenin stimulation ([1]; at 10 µM) 0.1% | insulin secretion stimulation [2] 1.1% | viability decrease [3] -5.9% | tube area decrease [4] 2.3% | GLP1 secretion stimulation [5] -1.9% | inhibition of viability [6] 1.17% | viability decrease (inhibition) [7] 21% | viability decrease (inhibition) [8] -3.7%
0.5%: nuclear beta-catenin stimulation ([1]; stimulation, at 2 µM)

CC(=O)Oc1ccc(C(=C2CCCCC2)c2ccc(OC(C)=O)cc2)cc1
1.4%: nuclear beta-catenin stimulation ([1]; stimulation, at 2 µM)
inactive: nuclear beta-catenin stimulation ([1]; at 10 µM) 0.2% | insulin secretion stimulation [2] -0.3% | tube area decrease [4] 4.9% | GLP1 secretion stimulation [5] 7.4%
active: viability decrease [3] 109% | inhibition of viability [6] 112% | viability decrease (inhibition) [7] 130% | viability decrease (inhibition) [8] 102%

NCC(=O)O
4%: nuclear beta-catenin stimulation ([1]; stimulation, at 2 µM)
inactive: nuclear beta-catenin stimulation ([1]; at 10 µM) 2.3% | insulin secretion stimulation [2] -2.4% | viability decrease [3] 1.6% | tube area decrease [4] -10.9% | GLP1 secretion stimulation [5] 1.3% | inhibition of viability [6] -28% | viability decrease (inhibition) [7] -6.3% | viability decrease (inhibition) [8] 7.4%

CCOC(=O)N1CCC(n2c(=O)[nH]c3cc(Cl)ccc32)CC1
inactive: nuclear beta-catenin stimulation ([1]; at 10 µM) -2.8% | insulin secretion stimulation [2] -5.2% | viability decrease [3] 15.6% | tube area decrease [4] 14.4% | GLP1 secretion stimulation [5] -8.8% | inhibition of viability [6] 49.4% | viability decrease (inhibition) [7] 19.8% | viability decrease (inhibition) [8] 0.5%
-0.2%: nuclear beta-catenin stimulation ([1]; stimulation, at 2 µM)

NS(=O)(=O)c1ccc(N2CCCCS2(=O)=O)cc1
inactive: nuclear beta-catenin stimulation ([1]; at 10 µM) 0.5% | insulin secretion stimulation [2] -0.3% | viability decrease [3] -15.7% | tube area decrease [4] 5.1% | GLP1 secretion stimulation [5] -1.7% | inhibition of viability [6] -8.93% | viability decrease (inhibition) [7] 29% | viability decrease (inhibition) [8] -6.9%
-0.6%: nuclear beta-catenin stimulation ([1]; stimulation, at 2 µM)

O=C(O)Cc1ccccc1Oc1ccc(Cl)cc1Cl
0.7%: nuclear beta-catenin stimulation ([1]; stimulation, at 2 µM)
inactive: nuclear beta-catenin stimulation ([1]; at 10 µM) 0.5% | insulin secretion stimulation [2] 1.5% | viability decrease [3] -7.6% | tube area decrease [4] 3.2% | GLP1 secretion stimulation [5] 1% | inhibition of viability [6] -0.8% | viability decrease (inhibition) [7] -5% | viability decrease (inhibition) [8] 5.9%

CCOC(=O)c1ccc(OCCN2C[C@H](O)[C@@H](O)[C@H](O)[C@H]2CO)cc1
inactive: nuclear beta-catenin stimulation ([1]; at 10 µM) 1.7% | insulin secretion stimulation [2] 0.1% | viability decrease [3] -17.2% | tube area decrease [4] 10.1% | GLP1 secretion stimulation [5] -1% | inhibition of viability [6] -40.4% | viability decrease (inhibition) [7] -62.9% | viability decrease (inhibition) [8] -12.5%
0.9%: nuclear beta-catenin stimulation ([1]; stimulation, at 2 µM)

O=C(O)c1ccc(OCCN2CCCCC2)cc1
-0.1%: nuclear beta-catenin stimulation ([1]; stimulation, at 2 µM)
inactive: nuclear beta-catenin stimulation ([1]; at 10 µM) -1% | insulin secretion stimulation [2] -2.35% | viability decrease [3] 2.1% | tube area decrease [4] 4.5% | GLP1 secretion stimulation [5] 4% | inhibition of viability [6] -8.6% | viability decrease (inhibition) [7] -5.5% | viability decrease (inhibition) [8] 0.5%

CC(=O)N1C[C@H](O)C[C@H]1C(=O)O
inactive: nuclear beta-catenin stimulation ([1]; at 10 µM) 0.5% | insulin secretion stimulation [2] -0.3% | viability decrease [3] -2.7% | tube area decrease [4] -1.7% | GLP1 secretion stimulation [5] -0.9% | inhibition of viability [6] 7.13% | viability decrease (inhibition) [7] 8.1% | viability decrease (inhibition) [8] 4%
-0.3%: nuclear beta-catenin stimulation ([1]; stimulation, at 2 µM)

Cc1c(C(=O)NCCO)[n+](=O)c2ccccc2n1[O-]
inactive: nuclear beta-catenin stimulation ([1]; at 10 µM) 5% | insulin secretion stimulation [2] -1.6% | viability decrease [3] -6.4% | tube area decrease [4] 14% | GLP1 secretion stimulation [5] -0.4% | inhibition of viability [6] 0.3% | viability decrease (inhibition) [7] -17.1% | viability decrease (inhibition) [8] -6.2%
3%: nuclear beta-catenin stimulation ([1]; stimulation, at 2 µM)

O=C1Cc2cc(Cl)ccc2N1
inactive: nuclear beta-catenin stimulation ([1]; at 10 µM) -0.3% | insulin secretion stimulation [2] 1% | viability decrease [3] 4.9% | tube area decrease [4] 2.8% | GLP1 secretion stimulation [5] 3.9% | inhibition of viability [6] 8.4% | viability decrease (inhibition) [7] -9.4% | viability decrease (inhibition) [8] 2.7%
-1.5%: nuclear beta-catenin stimulation ([1]; stimulation, at 2 µM)

N=C(N)c1ccc(OCCCOc2ccc(C(=N)N)cc2)cc1
inactive: nuclear beta-catenin stimulation ([1]; at 10 µM) -2.3% | insulin secretion stimulation [2] 2.7% | viability decrease [3] -29.9% | tube area decrease [4] -17.1% | GLP1 secretion stimulation [5] -1.7% | inhibition of viability [6] 7.1% | viability decrease (inhibition) [7] 9.5% | viability decrease (inhibition) [8] -2.6%
-0.9%: nuclear beta-catenin stimulation ([1]; stimulation, at 2 µM)

NC(=S)N=Nc1ccc(NN=C(N)N)cc1
0.5%: nuclear beta-catenin stimulation ([1]; stimulation, at 2 µM)
inactive: nuclear beta-catenin stimulation ([1]; at 10 µM) 1.9% | insulin secretion stimulation [2] 6.7% | viability decrease [3] -24.6% | tube area decrease [4] 15.7% | GLP1 secretion stimulation [5] -3.7% | inhibition of viability [6] 4.5% | viability decrease (inhibition) [7] 25%
active: viability decrease (inhibition) [8] 72.1%
